Values joined by “and” are separate entries in the source; they are usually repeats but may differ in a detail not shown here. Equal values may be shown once. ± gives the standard deviation of the averaged measurements.
Experiments:
Conditions in all cases: concentration: 10 µM; 24 h
[1] = system: HCC1569; assay: cell number relative to DMSO (% of DMSO); higher = more cells (less growth inhibition / toxicity)
Method in brief: (§1)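 H1.0 nuclear intensity or cell number is stated as percent of the plate control, based on the median of replicates, and HCC1569 values were smoothed for positional effects. These came from HCC1569 and TDF cells treated with compounds at 10 µM for 24 h at 37 °C in triplicate, then fixed in 3.7% formaldehyde and stained with a rabbit anti-H1.0 antibody, an AlexaFluor 647 secondary and DAPI.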

[2] = system: TDF; assay: as above
Method in brief: as §1

[3] = system: TDF; assay: H1.0 immunofluorescence intensity relative to DMSO (% of DMSO); higher = stronger H1.0 induction, active = 120 or more
Method in brief: as §1

[4] = system: HCC1569; assay: H1.0 immunofluorescence intensity relative to DMSO (% of DMSO); higher = stronger H1.0 induction, active = 140 or more
Method in brief: as §1
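Wherever H1.0 immunofluorescence intensity relative to DMSO is given: TDF is a line of transformed human dermal fibroblasts of mesenchymal origin.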
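Wherever cell number relative to DMSO is given: TDF denotes transformed human dermal fibroblasts of mesenchymal origin.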

| SMILES | cell number [1] | cell number [2] | H1.0 immunofluorescence intensity [3] | H1.0 immunofluorescence intensity [4] |
| --- | --- | --- | --- | --- |
| c1ccc2c(CC3=NCCN3)cccc2c1 [Naphazoline] | 99.4 | 102 | 98 (inactive) | 113 (inactive) |
| CCC(NC(C)C)C(O)c1ccc(O)c(O)c1.CS(=O)(=O)O (stereo not drawn) [Isotharine mesylate] | 103 | 112 | 92.8 (inactive) | 91.5 (inactive) |
| CCCCCC(O)C=CC=CC=CC(O)CC=CCCCC(=O)O (stereo not drawn) | 101 | 100 | 94.8 (inactive) | 107 (inactive) |
| Nc1nc(=O)c2nc(Br)n(C3OC4COP(=O)([O-])OC4C3O)c2[nH]1.[Na+] (stereo not drawn) [8-Bromo-cGMP sodium] | 101 | 100 | 93.4 (inactive) | 92.8 (inactive) |
| COc1c(N2CCNC(C)C2)c(F)cc2c(=O)c(C(=O)O)cn(C3CC3)c12 (stereo not drawn) [Gatifloxacin] | 101 | 107 | 94.2 (inactive) | 107 (inactive) |
| CSc1ccc2c(c1)N(CCC1CCCCN1C)c1ccccc1S2 (stereo not drawn) [Thioridazine] | 102 | 102 | 105 (inactive) | 133 (inactive) |
| Cc1ccccc1-n1c(Cn2nc(-c3cccc(O)c3)c3c(N)ncnc32)nc2cccc(C)c2c1=O | 96.9 | 95.1 | 97.7 (inactive) | 103 (inactive) |
| O=C(NCCNCC(O)COc1ccc(O)cc1)N1CCOCC1.O=C(O)C=CC(=O)O (stereo not drawn) [Xamoterol hemifumarate] | 104 | 98.5 | 88.7 (inactive) | 109 (inactive) |
| CCN1CCCC1CNC(=O)c1cc(S(=O)(=O)CC)c(N)cc1OC (stereo not drawn) [Amisulpride] | 107 | 84.5 | 104 (inactive) | 96.7 (inactive) |
| C[C@H]1CN(C[C@H](Cc2ccccc2)C(=O)NCC(=O)O)CC[C@@]1(C)c1cccc(O)c1 | 94.4 | 102 | 88.5 (inactive) | 107 (inactive) |
| C=C[C@]1(C)C[C@@H](OC(=O)CO)[C@]2(C)[C@H](C)CC[C@]3(CCC(=O)[C@H]32)[C@@H](C)[C@@H]1O | 96.4 | 115 | 106 (inactive) | 95.9 (inactive) |
| CCOC(=O)Oc1c(OC)cc(C(=O)OC2CC3CN4CCc5c([nH]c6cc(OC)ccc56)C4CC3C(C(=O)OC)C2OC)cc1OC (stereo not drawn) [Syrosingopine] | 94.7 | 104 | 96.8 (inactive) | 105 (inactive) |
| NC(Cn1ccc(=O)c(O)c1)C(=O)O [L-Mimosine] | 101 | 86.3 | 105 (inactive) | 102 (inactive) |
| Cc1ccc(NC(=O)c2cccc(N(C)C)c2)cc1NC(=O)c1ccc(O)cc1 | 92.1 and 95.3 | 100 and 94.1 | 96.7 (inactive) and 105 (inactive) | 110 (inactive) and 119 (inactive) |
| COc1cc2c(CCNC(C)=O)c[nH]c2cc1Cl [6-Chloromelatonin] | 101 | 106 | 94.8 (inactive) | 90 (inactive) |
| CC1c2cccc(O)c2C(O)=C2C(=O)C3(O)C(O)=C(C(N)=O)C(=O)C(N(C)C)C3C(O)C21 (stereo not drawn) [Doxycycline] | 101 | 93.9 | 108 (inactive) | 115 (inactive) |
| OC1C(O)C(O)C(O)C(O)C1O (stereo not drawn) [1,2,3,4,5,6-cyclohexanehexol] | 102 ± 3 | 104 ± 7.5 | 96.9 (inactive) | 92.9 (inactive) |

Reference: the supplement of paper PMC7156485
